This note sets out measurements from PubChem BioAssay.

Molecules are shown by their SMILES. Unmarked numbers belong to inactive results. For some of these results: Measured potencies and affinities stand elsewhere. The source made the active and inactive calls. Unless noted, how the calls were made is not given here.

Assay [1] can be described thus: antimalarial activity against Dd2 strain (AID 2302;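 active means growth inhibition above 50% at the single 2 µM test dose, taken to imply half-maximal potency below 2 µM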;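 further: 0% = DMSO untreated growth and 100% = chloroquine plus artemisinin killed control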). Conditions: P. falciparum Dd2 in RBCs, LDH growth readout, 72 h; at 2 µM; hits give high values.
Assay [2] is described as follows: human hepatoma cell viability loss – ATP luminescence, cytotoxicity control for P. falciparum antimalarial project, primary screen (AID 2303;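 active means inhibition above 50%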;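 further: 0% = DMSO wells and 100% = digitonin-killed cells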). Conditions: HepG2 viability, 24-48 h, at 10 µM, hits give high values.
The target of assay [3] is L-lactate dehydrogenase (Plasmodium falciparum (isolate CDC / Honduras)) (UniProt Q27743). Description: PfLDH activity inhibition – cell lysate, 3D7 strain, counter-screen for P. falciparum growth inhibition project (AID 2304).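 Further: 0% = vehicle and 100% = reference inhibitor.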 The settings on record: P. falciparum 3D7 crude extract, LDH APAD/NBT absorbance; at 2 µM; hits give high values. For orientation: Counterscreens check selectivity or assay interference.
Sequence of L-lactate dehydrogenase (Plasmodium falciparum (isolate CDC / Honduras)) (Q27743 whole entry, looked up): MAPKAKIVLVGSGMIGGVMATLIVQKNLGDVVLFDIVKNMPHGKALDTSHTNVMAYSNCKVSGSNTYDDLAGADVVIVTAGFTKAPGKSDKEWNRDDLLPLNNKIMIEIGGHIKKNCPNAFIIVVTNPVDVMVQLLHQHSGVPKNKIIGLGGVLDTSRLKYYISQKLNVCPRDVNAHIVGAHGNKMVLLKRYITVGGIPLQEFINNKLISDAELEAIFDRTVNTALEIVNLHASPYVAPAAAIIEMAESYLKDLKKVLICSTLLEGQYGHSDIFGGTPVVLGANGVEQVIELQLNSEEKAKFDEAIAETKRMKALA

The nature of assay [4]: inhibition of 3D7 malaria parasite growth – strain 3D7 (AID 2306).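 Further: 0% = DMSO wells and 100% = chloroquine plus artemisinin control wells.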 The settings on record: P. falciparum 3D7 erythrocytic growth, LDH absorbance, 72 h; at 2 µM; hits give high values.
The target in assay [5] is Calcium-dependent protein kinase 1 (Plasmodium falciparum (isolate 3D7)) (UniProt P62344). Put plainly: PfCDPK1 kinase inhibitors, biochemical, TCAMS library (AID 1159585; cut-off not given, nearly all actives have IC50 up to about 0.98 µM;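 further: inhibitors leave more ATP so luminescence rises with inhibition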). The settings on record: recombinant PfCDPK1, Kinase-Glo ATP depletion luminescence. For orientation: Kinase-Glo measures the ATP left after a reaction by luminescence.
Sequence of Calcium-dependent protein kinase 1 (Plasmodium falciparum (isolate 3D7)) (P62344 whole entry, looked up): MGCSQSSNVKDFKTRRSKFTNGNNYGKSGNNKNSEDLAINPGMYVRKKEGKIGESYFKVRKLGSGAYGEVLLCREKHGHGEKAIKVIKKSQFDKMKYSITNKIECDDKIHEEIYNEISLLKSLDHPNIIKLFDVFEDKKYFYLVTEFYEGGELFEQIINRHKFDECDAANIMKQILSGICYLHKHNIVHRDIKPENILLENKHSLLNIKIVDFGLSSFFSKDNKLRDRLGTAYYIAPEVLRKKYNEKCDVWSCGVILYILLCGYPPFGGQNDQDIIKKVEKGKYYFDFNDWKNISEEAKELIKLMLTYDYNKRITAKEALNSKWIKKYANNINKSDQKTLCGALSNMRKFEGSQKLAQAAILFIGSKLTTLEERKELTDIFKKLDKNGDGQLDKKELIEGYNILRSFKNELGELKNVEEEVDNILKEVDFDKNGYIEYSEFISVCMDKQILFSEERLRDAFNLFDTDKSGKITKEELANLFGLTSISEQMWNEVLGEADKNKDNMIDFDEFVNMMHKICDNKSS
The target in assay [6] is Plasmodium falciparum protein kinase 6 (PK6, PF3D7_1337100) (UniProt Q8IDW1). Description: PfPK6 kinase inhibitors, biochemical, TCAMS library (AID 1159586). Conditions: recombinant PfPK6, Kinase-Glo ATP depletion luminescence.
Sequence of Plasmodium falciparum protein kinase 6 (PK6, PF3D7_1337100) (Q8IDW1 1-305): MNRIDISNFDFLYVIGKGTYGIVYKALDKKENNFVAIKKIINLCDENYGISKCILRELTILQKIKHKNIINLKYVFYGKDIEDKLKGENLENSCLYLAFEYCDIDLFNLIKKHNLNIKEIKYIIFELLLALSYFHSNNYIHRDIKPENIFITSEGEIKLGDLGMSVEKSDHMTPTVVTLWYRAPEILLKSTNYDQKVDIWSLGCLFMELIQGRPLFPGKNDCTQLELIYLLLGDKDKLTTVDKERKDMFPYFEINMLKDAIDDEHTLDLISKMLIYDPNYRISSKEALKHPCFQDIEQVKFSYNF
In assay [7] the target is Protein kinase 7 (PK7), Plasmodium falciparum 3D7 (PF3D7_0213400) (UniProt Q7YTF7). Put plainly: inhibition of Plasmodium PK7 catalytic activity – biochemical, TCAMS antimalarial set, Kinase-Glo luminescence (AID 1159587). Conditions: recombinant PfPK7, Kinase-Glo ATP depletion luminescence.
Sequence of Protein kinase 7 (PK7), Plasmodium falciparum 3D7 (PF3D7_0213400) (Q7YTF7 1-343): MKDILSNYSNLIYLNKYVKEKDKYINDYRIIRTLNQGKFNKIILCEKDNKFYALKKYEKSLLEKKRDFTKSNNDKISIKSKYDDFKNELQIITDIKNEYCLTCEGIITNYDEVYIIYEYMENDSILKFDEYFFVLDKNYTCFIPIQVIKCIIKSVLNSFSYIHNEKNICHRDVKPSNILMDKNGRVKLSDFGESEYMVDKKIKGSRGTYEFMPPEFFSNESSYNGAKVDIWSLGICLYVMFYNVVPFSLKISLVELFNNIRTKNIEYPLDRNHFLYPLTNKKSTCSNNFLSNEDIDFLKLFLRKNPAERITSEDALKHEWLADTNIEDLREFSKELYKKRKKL
Assay [8] concerns the target Calcium-dependent protein kinase 4 (Plasmodium falciparum (isolate 3D7)) (UniProt Q8IBS5). Put plainly: PfCDPK4 kinase inhibitors, biochemical, TCAMS library (AID 1159588; cut-off not given, nearly all actives have IC50 up to about 0.91 µM). Conditions: recombinant PfCDPK4, Kinase-Glo ATP depletion luminescence.

Sequence of Calcium-dependent protein kinase 4 (Plasmodium falciparum (isolate 3D7)) (Q8IBS5 whole entry, looked up): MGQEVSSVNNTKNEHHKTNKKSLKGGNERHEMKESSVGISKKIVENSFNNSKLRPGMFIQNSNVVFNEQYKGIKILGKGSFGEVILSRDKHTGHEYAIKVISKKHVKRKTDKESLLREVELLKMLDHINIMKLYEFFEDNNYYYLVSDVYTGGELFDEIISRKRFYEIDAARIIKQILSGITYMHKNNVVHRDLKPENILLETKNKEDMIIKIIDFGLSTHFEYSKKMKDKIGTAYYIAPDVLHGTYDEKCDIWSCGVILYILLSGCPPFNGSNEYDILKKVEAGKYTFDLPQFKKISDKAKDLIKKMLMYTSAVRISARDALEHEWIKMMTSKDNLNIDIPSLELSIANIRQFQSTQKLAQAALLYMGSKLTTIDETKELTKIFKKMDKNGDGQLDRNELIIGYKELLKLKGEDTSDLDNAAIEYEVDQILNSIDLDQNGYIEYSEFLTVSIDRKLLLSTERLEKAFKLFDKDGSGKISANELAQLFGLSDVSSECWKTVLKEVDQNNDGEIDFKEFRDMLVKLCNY

Take `O=C(Nc1ccccc1F)NC1CCN(c2ccnc(Nc3ccc(F)cc3)n2)C1` (stereo not given): the growth inhibition in assay [1] is 74% (active); in assay [4], 95% (active). Moreover, the inhibition (commonly the change of the read-out against control, counted positive when it falls) was 0% in assay [2] and -7% in assay [3]. Also, the outcome in assay [5], in assay [6], in assay [7] and in assay [8] was inactive.

Turning to `O=C(Cn1c(CCc2cccc(F)c2F)nc(=O)c2ccccc21)N(CCCN1CCCC1)Cc1ccc(-c2ccc(C(F)(F)F)cc2)cc1`, the growth inhibition in assay [1] is 80% (active); in assay [4], 101% (active). Also, the values for the inhibition in assay [2] and in assay [3] were 54% (active) and 4%, respectively. Further, the result in assay [5], in assay [6], in assay [7] and in assay [8] was inactive.

As for `NC(=O)c1ccccc1OCC(=O)Nc1cccc(-c2cccc(-c3nc4ccccc4[nH]3)c2)c1`, the growth inhibition in assay [1] was 46%; in assay [4], 88% (active). Also, the inhibition in assay [2] was 23%; in assay [3] it was 3%. Moreover, the outcome in assay [5], in assay [6], in assay [7] and in assay [8] was inactive.

Turning to `Cc1cccc(CN2CCN(c3ncc(C(=O)NC4CC4)cc3Cl)CC2)c1`, the growth inhibition in assay [1] was 73% (active); in assay [4], 84% (active). In addition, the inhibition in assay [2] was 2%; in assay [3] it was -4%. In addition, the outcome in assay [5], in assay [6], in assay [7] and in assay [8] was inactive.

With `CCCN(Cc1ccc(C)cc1)Cc1cc(=O)c2cc(Cl)ccc2[nH]1`, the figures for the growth inhibition in assay [1] and in assay [4] were 91% (active) and 86% (active), respectively. In addition, the inhibition in assay [2] was 51% (active); in assay [3] it was 4%. The result in assay [5], in assay [6], in assay [7] and in assay [8] was inactive.

For the compound `CCCN(CC1CC1)c1nc(C)nc2c(-c3ccccc3)cc(C)cc12`, the growth inhibition in assay [1] is 78% (active); in assay [4], 96% (active). In addition, the inhibition was 72% (active) in assay [2] and 1% in assay [3]. Besides, the outcome in assay [5], in assay [6], in assay [7] and in assay [8] was inactive.

As for `c1ccc(COc2ccnc(NCCCOc3cccc(CN4CCCCC4)c3)c2)cc1`, the growth inhibition in assay [1] is 51% (active); in assay [4] it was 101% (active). For the same compound, the inhibition was 22% in assay [2] and -2% in assay [3]. In addition, the outcome in assay [5], in assay [6], in assay [7] and in assay [8] was inactive.

Consider `O=C(CNc1ccncc1)c1c[nH]c2ccccc12`, for which the growth inhibition in assay [1] was 62% (active); in assay [4], 90% (active). For the same compound, the inhibition was 31% in assay [2] and -3% in assay [3]. In addition, the result in assay [5], in assay [6], in assay [7] and in assay [8] was inactive.

With `O=C(Nc1cccc(-c2cccc(CN3CCCC3)c2)c1)c1ccc(Cl)cc1`, the growth inhibition in assay [1] is 32%; in assay [4] it was 93% (active). Also, the inhibition in assay [2] is 50% (active); in assay [3], 0%. For the same compound, the outcome in assay [5], in assay [6], in assay [7] and in assay [8] was inactive.

Take `O=S(=O)(c1cccc2cccnc12)N1CCN(C2CCCCC2)CC1`: the growth inhibition is 10% in assay [1] and 96% (active) in assay [4]. In addition, the figures for the inhibition in assay [2] and in assay [3] were 15% and 1%, respectively. Further, the outcome in assay [5], in assay [6], in assay [7] and in assay [8] was inactive.

`NC1=NC(CCc2ccccc2)N(c2ccccc2)C(N)=N1` (stereo not given): the growth inhibition is 15% in assay [1] and 94% (active) in assay [4]. Besides, the figures for the inhibition in assay [2] and in assay [3] were 1% and -9%, respectively. The result in assay [5], in assay [6], in assay [7] and in assay [8] was inactive.

`COc1cc(Cc2c(C)nc3nc(N)nc(N)c3c2C)c(Br)c(OC)c1OC`: the growth inhibition in assay [1] was -2%; in assay [4], 93% (active). Besides, the results for the inhibition in assay [2] and in assay [3] were 44% and 0%, respectively. The outcome in assay [5], in assay [6], in assay [7] and in assay [8] was inactive.

With `COc1cccc(CN2CCCN(Cc3cccc(NC(=O)c4cc5ccccc5s4)c3)CC2)c1`, the values for the growth inhibition in assay [1] and in assay [4] were 16% and 89% (active), respectively. For the same compound, the inhibition in assay [2] was 17%; in assay [3], -9%. Further, the outcome in assay [5], in assay [6], in assay [7] and in assay [8] was inactive.

In the case of `COc1ccccc1C1CCN(C2CCC(NC(=O)/C=C/c3cc(F)c(F)cc3F)CC2)CC1` (stereo not given), the growth inhibition is 0% in assay [1] and 85% (active) in assay [4]. For the same compound, the figures for the inhibition in assay [2] and in assay [3] were 39% and -5%, respectively. The outcome in assay [5], in assay [6], in assay [7] and in assay [8] was inactive.

With `Cc1cccc(C)c1CNc1ccnc2cc(Br)ccc12`, the growth inhibition in assay [1] was 99% (active); in assay [4], 95% (active). For the same compound, the inhibition in assay [2] is 24%; in assay [3], -3%. For the same compound, the outcome in assay [5], in assay [6], in assay [7] and in assay [8] was inactive.

As for `CCNCc1ccc(-c2cccc(-c3nc4ccccc4[nH]3)c2)cc1`, the growth inhibition in assay [1] was 18%; in assay [4], 102% (active). The results for the inhibition in assay [2] and in assay [3] were 26% and 4%, respectively. The result in assay [5], in assay [6], in assay [7] and in assay [8] was inactive.

Consider `Cc1noc(-c2ccc3c(c2)CCN(CCC2CCC(NC(=O)/C=C/c4cccc(Cl)c4)CC2)CC3)n1` (stereo not given), for which the growth inhibition in assay [1] was 24%; in assay [4] it was 86% (active). Besides, the inhibition in assay [2] is 37%; in assay [3] it was 4%. Also, the outcome in assay [5], in assay [6], in assay [7] and in assay [8] was inactive.

In the case of `COc1cccc(CNC[C@@H](O)[C@H](Cc2ccccc2)NC(=O)c2cc(NC(C)C)cc(N3CCCCS3(=O)=O)c2)c1`, the growth inhibition in assay [1] was 97% (active); in assay [4], 89% (active). In addition, the inhibition in assay [2] and in assay [3] was 1% throughout. The result in assay [5], in assay [6], in assay [7] and in assay [8] was inactive.

As to `CC(C)(C)CC(=O)Nc1ccc(Nc2cc(-c3ccncc3)cc3ncc(C(N)=O)cc23)cc1`, the results for the growth inhibition in assay [1] and in assay [4] were 85% (active) and 97% (active), respectively. The inhibition was 5% in assay [2] and 7% in assay [3]. Further, the outcome in assay [5], in assay [6], in assay [7] and in assay [8] was inactive.

On to `Oc1ccc(Nc2nc(N3CCCC3)c3ccccc3n2)cc1`, for which the growth inhibition is 100% (active) in assay [1] and 102% (active) in assay [4]. The inhibition is 10% in assay [2] and -6% in assay [3]. The result in assay [5], in assay [6], in assay [7] and in assay [8] was inactive.
